# Test results from PubChem BioAssay (NCI).
# About 83,000 compounds went through this panel and 20% of them were active in at least one assay; those are over-represented in the sample as a whole.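 Single-concentration screen, 48 h exposure, 96-well plates. Endpoint: percent growth. Below 10 = active.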 A number with no mark means an inactive call. Active and inactive are the calls of the source.
# Columns and labels:
# Assay in all cases: NCI-60 one-dose screen, 48 h (100 = growth as untreated, 0 = no growth, -100 = all killed)
# Conditions in all cases: 10 µM unless noted
# [1] = system: T-47D breast
# [2] = system: BT-549 breast
# [3] = system: MDA-MB-435 melanoma
# [4] = system: SW-620 colon
# [5] = system: MCF7 breast
# [6] = system: HCT-116 colon
# [7] = system: HCC-2998 colon
# [8] = system: KM12 colon
Structure (SMILES),growth [1],growth [2],growth [3],growth [4],growth [5],growth [6],growth [7],growth [8]
CCCCCCCCCCCCCCCCCCOc1ccccc1CC(=O)NCC[N+]1(C)CCCC1,69.9%,67.2%,67.4%,64.7%,53.1%,55.9%,32.7%,18.9%
CCOC(=O)c1cc(C(=O)c2cc(OC)c(OC)c(OC)c2)n2ccc(-c3ccncc3)cc12,84.1%,90.6%,106%,105%,107%,76.3%,115%,100%
Nc1c(C(=O)Nc2ccccc2Cl)sc2nc3c(cc12)C(O)CCC3 (stereo not drawn),38.6%,52.1%,1.93% (active),49.3%,24.4%,29.3%,64.3%,31.9%
CCc1n(Cc2ccc3ccccc3c2)cc[n+]1Cc1ccc2ccccc2c1,-10.2% (active),-2.05% (active),-22.1% (active),16%,2.44% (active),4.69% (active),-6.82% (active),-52.2% (active)
COC(=O)/C=C1/SC(=Nc2ccc(C)cc2)N(CCc2c[nH]c3ccc(O)cc23)C1=O,35%,9.38% (active),14.9%,44.2%,18.6%,16.9%,46.7%,43.6%
CCN(CC)CCOc1ccc(-c2c(-c3ccccc3)c(=O)oc3ccccc23)cc1,47%,69.3%,100%,87.3%,89.6%,65.6%,99.1%,100%
c1ccc(C2=NN[C@H](c3cn(-c4ccccc4)nc3-c3ccccc3)C2)cc1,43.5%,48.7%,67%,55.7%,74.4%,22.8%,64.6%,62.8%
OCc1cccc(-c2ccc3ncc(-c4nc(NC5CC5)ncc4F)n3c2)c1,-2.9% (active),-7.54% (active),-31.7% (active),0.326% (active),-19.3% (active),1.41% (active),-0.971% (active),-18.8% (active)
COc1ccc2cc(C(=O)c3coc4ccc(O)cc34)ccc2c1,84.2%,94.2%,104%,116%,37.5%,94%,103%,90.3%
O=C1/C(=C/c2ccc(Cl)cc2)COc2ccc(O)cc21,83.5%,80.5%,64.7%,2.28% (active),5.46% (active),4.5% (active),83.8%,20.3%
COc1cc2oc(-c3cccc(NC(=O)c4cccc(Br)c4)c3)cc(=O)c2c(OC)c1OC,27.7%,50.2%,57.4%,65.1%,54.8%,40.2%,57.8%,40.4%
N#CCSc1nnc2n(Cc3ccccc3)c(=O)c3c4c(sc3n12)CCCC4,111%,98.7%,107%,109%,98.9%,92.7%,105%,101%
CC[C@]12C=CCN3CC[C@@]4(c5cc(NC(=O)CCC(=O)OCc6cn(Cc7ccc(F)cc7)nn6)c(OC)cc5N(C)[C@H]4[C@@](O)(C(=O)OC)[C@@H]1OC(C)=O)[C@@H]32,102%,108%,101%,104%,96.4%,96.3%,106%,103%
COCCn1cc(-c2nc(-c3cc4cccnc4n3CCOC)cs2)c2cc(OC)ccc21,-10.5% (active),57%,91.4%,49%,5.4% (active),43%,28%,11.8%
CCc1nc2c(=O)[nH]cnc2o1,105%,102%,110%,106%,96.4%,103%,109%,110%
COc1ccc(-c2nc3c(c(-c4ccccc4)nn3-c3ccccc3)c(-c3ccc(N4CCN(C)CC4)cc3)c2C#N)cc1,96.2%,90.6%,93.9%,85.6%,81%,81.4%,106%,95.6%

Structure (SMILES),growth [1],growth [2],growth [3],growth [4],growth [5],growth [6],growth [7],growth [8]
COc1cc(-c2csc(NC(=O)c3cc(-n4cnc(C)c4)cc(C(F)(F)F)c3)n2)cc(OC)c1OC,23.5%,47.4%,74.8%,77.9%,61.8%,40.4%,83.9%,56.4%
CCO/C=N/C1=C(C#N)C(c2ccc(OC)cc2)c2sc3c(F)cccc3c2O1 (stereo not drawn),35.4%,49.8%,-42.8% (active),22.4%,12.9%,33.8%,70.8%,25.3%
CCOC(=O)c1ccc2[nH]c(O)c(C(=Nc3ccc(N(C)C(=O)CN4CCN(C)CC4)cc3)c3ccccc3)c2c1,21.6%,-75.9% (active),-42% (active),-34.4% (active),-63.9% (active),-38.8% (active),-55.2% (active),-33.4% (active)
CCCCCCCCn1ccc2cc(NC(=O)Cn3cc(CN4CCCCC4)nn3)ccc21,-14.1% (active),71.6%,-74.6% (active),-66.1% (active),9.34% (active),2.64% (active),-70.4% (active),19%
N=C(N)c1ccc(-c2ccc(-c3ccc(Cl)cc3)s2)nc1,56.4%,98%,-15% (active),-83.5% (active),-73.3% (active),-82.3% (active),-78.2% (active),-74.8% (active)
CCNc1cc(-c2cccc(OC(F)(F)F)c2)nc2ccc(N3CCCC3)cc12,-24.6% (active),75.2%,2.21% (active),4.43% (active),3.29% (active),-15.9% (active),6.29% (active),4.19% (active)
CN1C(=O)/C(=C/c2ccc(C(=O)Nc3ncc(Cc4ccc(Cl)cc4)s3)cc2)SC1=S,37.8%,46.7%,-32% (active),28.9%,55.5%,24.2%,59.3%,21.1%
O=C(NNc1nccc(Nc2ccc(S(=O)(=O)Nc3ccncc3)cc2)n1)c1ccccc1,92.6%,89.5%,105%,106%,94%,99.2%,21.4%,101%
O=C(CSc1nc2ccc([N+](=O)[O-])cc2[nH]1)Nc1cccc(C(F)(F)F)c1,6.1% (active),16.5%,13.8%,28.2%,15.7%,12.8%,30.7%,17.1%
CC(C)c1ccc(COCc2cc(CN3CCCC3)c(O)c3ncccc23)cc1,-7.55% (active),13.1%,20.2%,3.8% (active),7.67% (active),5.58% (active),14.6%,14.1%
Cc1ccc(-c2nc3nc(-c4ccccc4)nc(N4CCNCC4)c3o2)cc1,-68.4% (active),-71.9% (active),-87.4% (active),-69.4% (active),-66.2% (active),-77.1% (active),-86.8% (active),-87.9% (active)
CCOC(=O)c1cc2c(=O)oc3ccccc3c2oc1=O,107%,99.4%,111%,105%,99.8%,109%,102%,110%
N#C/C(=C/c1ccc([N+](=O)[O-])cc1)n1nnc2cc(F)c(F)cc21,11.6%,77.3%,64.2%,59.7%,8.8% (active),5.65% (active),70.5%,13.1%
CCCC(O)Cn1ncc(C(=O)OCC)c1NC(=O)NCc1ccccc1F (stereo not drawn),87.2%,90.2%,103%,105%,88%,73.8%,87.8%,97.3%
O=C1COCCN1c1ccc(Nc2nc(Cl)nc(OCc3cn(Cc4ccccc4)nn3)n2)cc1,68.6%,90.3%,96.2%,88.6%,62.4%,91.9%,63.7%,90.5%
